Potency and affinity values are given separately. Results filed as inconclusive are left out. Calls of active or inactive are those of the source.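 The calls were made as follows: active = fitted half-maximal concentration no higher than twice the top tested dose, in every repeat run; inconclusive = repeat runs disagree, poor fit, or flat partial inhibition; inactive = the rest.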
Each molecule was assayed against Endoplasmic reticulum aminopeptidase 1 (Homo sapiens) (UniProt Q9NZ08) (assay: inhibition of human ERAP1 enzyme activity – biochemical, cherry-pick, set 2, plate reader, dose response (AID 743314;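 also: 0% = neutral control wells and -100% = L-leucinethiol positive control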)). Details: Recombinant ERAP1, Leu-AMC fluorescence, 60 min; series mostly up to 11 µM; activity change, negative = inhibition: at the top concentration.
Endoplasmic reticulum aminopeptidase 1 (Homo sapiens), sequence (Q9NZ08 whole entry, looked up): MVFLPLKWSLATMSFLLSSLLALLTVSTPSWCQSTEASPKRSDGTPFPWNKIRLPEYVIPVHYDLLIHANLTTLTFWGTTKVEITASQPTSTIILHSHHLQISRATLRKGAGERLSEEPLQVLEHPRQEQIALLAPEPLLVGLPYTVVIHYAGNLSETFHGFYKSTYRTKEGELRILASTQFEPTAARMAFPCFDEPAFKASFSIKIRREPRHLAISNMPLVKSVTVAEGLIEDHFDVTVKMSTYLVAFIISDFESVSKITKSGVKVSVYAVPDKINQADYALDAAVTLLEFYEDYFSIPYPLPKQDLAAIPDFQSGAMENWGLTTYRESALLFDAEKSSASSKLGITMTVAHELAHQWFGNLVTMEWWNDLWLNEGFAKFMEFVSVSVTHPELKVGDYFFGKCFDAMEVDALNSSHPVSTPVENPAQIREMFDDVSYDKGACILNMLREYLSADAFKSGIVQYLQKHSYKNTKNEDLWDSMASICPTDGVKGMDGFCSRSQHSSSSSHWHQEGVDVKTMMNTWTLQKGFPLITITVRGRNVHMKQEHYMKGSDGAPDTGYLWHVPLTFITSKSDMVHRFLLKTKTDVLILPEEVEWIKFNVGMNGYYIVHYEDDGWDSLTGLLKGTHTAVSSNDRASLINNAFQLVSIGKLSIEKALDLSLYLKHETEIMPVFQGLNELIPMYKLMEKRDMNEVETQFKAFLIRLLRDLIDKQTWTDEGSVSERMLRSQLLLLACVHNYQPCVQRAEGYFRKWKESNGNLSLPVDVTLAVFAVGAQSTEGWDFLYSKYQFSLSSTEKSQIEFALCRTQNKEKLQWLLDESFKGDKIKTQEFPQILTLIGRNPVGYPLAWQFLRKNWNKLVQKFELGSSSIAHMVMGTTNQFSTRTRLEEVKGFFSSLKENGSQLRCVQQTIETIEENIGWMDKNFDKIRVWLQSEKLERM

Structure (SMILES)	activity change, negative = inhibition
CCC(C)N(C(=O)COC(=O)c1nc2nc(C)cc(C)n2n1)C1CCS(=O)(=O)C1 (stereo not given)	10.6% (inactive)
Cc1noc(C)c1NC(=O)N(C)C[C@@H]1Oc2c(NC(=O)Nc3ccc(F)cc3)cccc2C(=O)N([C@@H](C)CO)C[C@@H]1C	51.5% (inactive)
CCOC(=O)N1CCc2c(sc(NC(=O)c3ccc(S(=O)(=O)N4CCCC4)cc3)c2C#N)C1	-2.67% (inactive)
C[C@H](CO)N1C[C@H](C)[C@@H](CN(C)C)OCCCC[C@H](C)Oc2ccc(NS(=O)(=O)c3ccc(Cl)cc3)cc2C1=O	10.9% (inactive)
O=C(C[C@@H]1CC[C@@H]2[C@H](COC[C@@H](O)CN2C(=O)Cc2ccccc2)O1)NC1CCC1	36.4% (inactive)
COc1ccc(CN(C)C[C@H]2Oc3c(NC(=O)NC4CCCCC4)cccc3C(=O)N([C@H](C)CO)C[C@@H]2C)cc1	13.5% (inactive)
C[C@@H]1CCCCO[C@@H](CN(C)C)[C@H](C)CN([C@@H](C)CO)C(=O)c2cc(NS(=O)(=O)c3ccc(Cl)cc3)ccc2O1	22.3% (inactive)
Cc1noc(C)c1NC(=O)N(C)C[C@H]1Oc2c(NC(=O)Nc3ccc(F)cc3)cccc2C(=O)N([C@@H](C)CO)C[C@@H]1C	16.4% (inactive)
C/C=C/c1ccc([C@H]2[C@@H](CO)N(C(=O)CC)[C@@H]2CNCC2CCCCC2)cc1	38.1% (inactive)
COc1ccc(CN(C)C[C@H]2OCCCC[C@@H](C)Oc3ccc(NS(=O)(=O)c4cccs4)cc3C(=O)N([C@@H](C)CO)C[C@@H]2C)cc1	53.9% (inactive)
CN(c1ccccc1)S(=O)(=O)c1cc(C(=O)OCC(=O)N2CCN(C(=O)c3ccco3)CC2)ccc1Cl	-3.85% (inactive)
C[C@@H]1CN([C@@H](C)CO)C(=O)Cc2cc(NC(=O)Nc3cccc4ccccc34)ccc2O[C@H]1CN(C)Cc1ccc(C(=O)O)cc1	17.1% (inactive)
C[C@H]1CN([C@@H](C)CO)C(=O)CCCn2cc(nn2)CO[C@@H]1CN(C)Cc1ccccc1	23.4% [at 5.6 µM] (inactive)
COc1ccc(CNCc2c(O)c(Cl)cc3c(C)c(C)c(=O)oc23)c(OC)c1	83.8% [at 5.6 µM] (inactive)
CC(=O)N1CC[C@@H]2[C@H]1c1cc(-c3ccc(C#N)cc3)ccc1N(C)[C@H]2CO	-3.73% (inactive)
c1ccc(Nc2nc(NCC3CCCO3)c3ccccc3n2)cc1 (stereo not given)	38.2% (inactive)
CN(CC(=O)Nc1ccccc1C(F)(F)F)C(=O)CSc1nnc(-c2ccncc2)n1C	14.9% (inactive)
O=C(CNC(=O)OCc1ccccc1)Nc1ccc(F)cc1	-11.2% (inactive)
C[C@@H]1CN([C@H](C)CO)S(=O)(=O)c2ccc(-c3ccccc3)cc2O[C@H]1CN(C)S(C)(=O)=O	40.4% (inactive)
CCN(Cc1ccc(OC)c(F)c1)C(=O)C1CCCO1 (stereo not given)	-14.1% (inactive)
COc1cc2cc(C(=O)N3CCN(Cc4ccc5c(c4)OCO5)CC3)c(=O)oc2cc1OC	52.3% [at 5.6 µM] (inactive)
CCc1cccc(C)c1NC(=O)c1cc(=O)[nH]c2ccc(S(=O)(=O)N3CCOCC3)cc12	2.94% (inactive)
CCN1CCN(CCCNC(=O)c2cc3c(s2)-c2ccccc2OC3)CC1	-21.4% (inactive)
C[C@H]1CN([C@@H](C)CO)C(=O)c2cccc(NC(=O)Nc3ccc(F)cc3)c2O[C@@H]1CN(C)C(=O)Nc1ccc2c(c1)OCO2	51% (inactive)
Cc1noc(C)c1NC(=O)N(C)C[C@@H]1Oc2c(NC(=O)Nc3ccc(F)cc3)cccc2C(=O)N([C@@H](C)CO)C[C@H]1C	28.5% (inactive)

From PubChem BioAssay AID743314 (Broad Institute, 2014)
